Autofluor counter: counter-screen for toxin protease inhibitors: compound fluorescence; compound autofluorescence counterscreen, microsphere flow cytometry; hits give high values; fluorescence intensity (test concentration not listed); hit rate 3.1% among 360,000; AID 624483; in the data active means fluorescence intensity above about 16000; inconclusive means no clear call, values can overlap the other calls
BoNT-F LC inh: BoNT/F light chain protease inhibitors, primary screen, biochemical, flow cytometry, MLPCN library; Botulinum neurotoxin type F light chain protease (Clostridium botulinum); Multiplex microsphere protease cleavage assay; inhibition, % at 10 µM; hit rate 0.22% among 360,000; in the data active means inhibition above about 35%, passing the limit was not always enough; inconclusive means no clear call, values can overlap the other calls; further: plate controls were buffer without enzyme for full effect and enzyme alone for no effect
Anthrax LF prot: Bacillus anthracis LF protease inhibitors, primary screen, biochemical, multiplex microsphere, MLPCN library. AID 588501, 2011. inhibition, % at 10 µM. hit rate 0.12% among 360,000. multiplex microsphere protease cleavage assay; further: plate controls were buffer without enzyme for full effect and enzyme alone for no effect
Target sequence (P15917 whole entry, looked up): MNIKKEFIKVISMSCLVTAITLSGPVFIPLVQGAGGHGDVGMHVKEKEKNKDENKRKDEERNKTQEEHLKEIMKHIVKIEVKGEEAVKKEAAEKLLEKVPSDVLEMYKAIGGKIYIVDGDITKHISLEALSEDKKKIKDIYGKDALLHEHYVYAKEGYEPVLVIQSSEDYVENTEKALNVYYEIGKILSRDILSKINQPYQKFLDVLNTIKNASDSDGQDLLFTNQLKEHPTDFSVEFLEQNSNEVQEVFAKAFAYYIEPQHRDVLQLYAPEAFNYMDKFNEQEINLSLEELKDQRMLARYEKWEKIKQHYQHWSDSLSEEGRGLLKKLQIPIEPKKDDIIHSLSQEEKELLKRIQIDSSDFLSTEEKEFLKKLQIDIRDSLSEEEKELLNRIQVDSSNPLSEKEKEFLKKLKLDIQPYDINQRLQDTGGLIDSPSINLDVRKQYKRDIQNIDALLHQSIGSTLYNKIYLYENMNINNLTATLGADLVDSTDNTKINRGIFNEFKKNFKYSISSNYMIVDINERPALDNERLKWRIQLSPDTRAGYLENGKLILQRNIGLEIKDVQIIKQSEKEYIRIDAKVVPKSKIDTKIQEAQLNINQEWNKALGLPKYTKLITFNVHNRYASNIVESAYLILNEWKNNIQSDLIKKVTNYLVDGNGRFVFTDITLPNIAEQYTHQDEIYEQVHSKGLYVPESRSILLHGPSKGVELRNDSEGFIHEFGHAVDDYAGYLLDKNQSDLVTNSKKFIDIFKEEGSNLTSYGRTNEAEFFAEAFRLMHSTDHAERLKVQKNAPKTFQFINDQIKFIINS
BoNT-A LC inh2: BoNT/A light chain protease inhibitors, primary screen, biochemical, flow cytometry, MLPCN library | Botulinum neurotoxin type A light chain protease (Clostridium botulinum A str. ATCC 3502) | multiplex microsphere protease substrate cleavage | inhibition, % at 10 µM | hit rate 0.17% among 360,000 | AID 588499, 2011; further: plate controls were buffer without enzyme for full effect and enzyme alone for no effect
An asterisk follows results filed as active. This is a sample that favours compounds with a hit; in the whole collection about 3.5% have one here. Unless noted, no stated cut-off is given here; in the data, active means inhibition above about 30%; inconclusive means no clear call, values can overlap the other calls; inactive means below that.

Results for CCOc1ccc(OCC)c(NC(=O)C2CCN(c3ncccn3)CC2)c1 ?
Autofluor counter: 22945*; BoNT-F LC inh: -7; Anthrax LF prot: -2; BoNT-A LC inh2: inconclusive

Results for Cc1ccc(S(=O)(=O)N2CCCC(C(=O)NCCCN3CCCCC3C)C2)cc1 (stereo not given) ?
Autofluor counter: 25210*; BoNT-F LC inh: 0; Anthrax LF prot: 2; BoNT-A LC inh2: 2

What do the screens show for `O=C(NCc1ccc(F)cc1F)[C@@H]1CCCN1C(=O)[C@@H]1CCCN1C(=O)c1cccc2ccccc12`?
Autofluor counter: 3896; BoNT-F LC inh: 1; Anthrax LF prot: -8; BoNT-A LC inh2: 0

What do the screens show for `COc1ccccc1NC(=S)N1CCN(c2nc(-c3ccccc3)cs2)CC1`?
Autofluor counter: 3836; BoNT-F LC inh: -4; Anthrax LF prot: -3; BoNT-A LC inh2: -1

Results for O=C(CSc1nnc(CNC(=O)c2ccco2)o1)Nc1nc2ccccc2s1 ?
Autofluor counter: 2083; BoNT-F LC inh: 2; Anthrax LF prot: -1; BoNT-A LC inh2: 0

How did O=C1c2cccnc2C(=O)N1Cc1ccc(F)cc1 do in these assays?
Autofluor counter: 21659*; BoNT-F LC inh: 3; Anthrax LF prot: -9; BoNT-A LC inh2: 3

Results for Cc1cc(NC(=S)N(CCCN2CCOCC2)Cc2ccco2)ccc1Cl ?
Autofluor counter: 11578; BoNT-F LC inh: -12; Anthrax LF prot: -2; BoNT-A LC inh2: -1

What do the screens show for `Cc1snc(SCC(=O)N/N=C(\N)COc2cccc(C(F)(F)F)c2)c1C#N`?
Autofluor counter: 20365*; BoNT-F LC inh: -1; Anthrax LF prot: 1; BoNT-A LC inh2: inconclusive

What do the screens show for `Cc1c(NS(=O)(=O)c2ccccc2)c(=O)n(-c2ccccc2)n1C`?
Autofluor counter: 3689; BoNT-F LC inh: -6; Anthrax LF prot: -3; BoNT-A LC inh2: 1

What do the screens show for `CCSc1ccc([C@@H]2[C@H]3C(=O)N(CC)C(=O)[C@H]3[C@]3(C(=O)OC)CCCCN23)cc1`?
Autofluor counter: 21568*; BoNT-F LC inh: 30; Anthrax LF prot: 4; BoNT-A LC inh2: -4

Results for Cc1ccc(C(=O)N2CCCC(C(=O)Nc3cccc(-c4ccc(F)cc4)c3)C2)cn1 (stereo not given) ?
Autofluor counter: 5799; BoNT-F LC inh: -3; Anthrax LF prot: -1; BoNT-A LC inh2: 1

What do the screens show for `Cc1cc(C(C)(C)C)nc2[nH]n(-c3ccccc3)c(=O)c12`?
Autofluor counter: 20895*; BoNT-F LC inh: -7; Anthrax LF prot: 1; BoNT-A LC inh2: -4

Results for O=C(CN1C(=O)/C(=C/c2ccccc2)SC1=S)Nc1cccnc1 ?
Autofluor counter: 2473; BoNT-F LC inh: -2; Anthrax LF prot: -2; BoNT-A LC inh2: 0

Results for CCOc1ccccc1C(=O)NC1CCN(Cc2nnnn2C2CCCC2)CC1 ?
Autofluor counter: 22337*; BoNT-F LC inh: 0; Anthrax LF prot: -2; BoNT-A LC inh2: inconclusive

Results for CCSc1nnc(NC(=O)C2(C)Cc3ccccc3C(=O)O2)s1 (stereo not given) ?
Autofluor counter: 17590*; BoNT-F LC inh: 6; Anthrax LF prot: -12; BoNT-A LC inh2: 5

Results for Cc1nn(Cc2c(F)c(F)c(F)c(F)c2F)c(C)c1NC(=O)c1cccc(COc2ccccc2Cl)c1 ?
Autofluor counter: 20980*; BoNT-F LC inh: 4; Anthrax LF prot: -10; BoNT-A LC inh2: 3

Results for CC(C)N1C(=O)S/C(=C/c2ccc3c(c2)n(C)c(=O)n3C)C1=O ?
Autofluor counter: 6256; BoNT-F LC inh: -8; Anthrax LF prot: -2; BoNT-A LC inh2: -1

How did Cc1ccc(NC2C(=O)NC(=O)NC2=O)cc1 do in these assays?
Autofluor counter: 3391; BoNT-F LC inh: -3; Anthrax LF prot: -1; BoNT-A LC inh2: 0

How did Cc1ccc(NC(=O)Cc2ccccc2)cc1S(=O)(=O)N1CCOCC1 do in these assays?
Autofluor counter: 5810; BoNT-F LC inh: -5; Anthrax LF prot: -3; BoNT-A LC inh2: -1

What do the screens show for `Clc1ccc(CSc2ncn(-c3ccccc3)n2)cc1`?
Autofluor counter: 21528*; BoNT-F LC inh: -8; Anthrax LF prot: -1; BoNT-A LC inh2: -6

How did N#Cc1nc(-c2ccc(Cl)cc2)oc1NCc1cccc2c1OCO2 do in these assays?
Autofluor counter: 19143*; BoNT-F LC inh: -2; Anthrax LF prot: -1; BoNT-A LC inh2: 1

Results for Cc1ccc(S(=O)(=O)N2C[C@H]3[C@H]4C(=O)N(C)C(=O)[C@H]4CC(=O)[C@H]3[C@@H]2c2ccccc2F)cc1 ?
Autofluor counter: 5700; BoNT-F LC inh: 1; Anthrax LF prot: -4; BoNT-A LC inh2: 0

Results for CCCCCn1c(CN2CCN(Cc3ccccc3)CC2)nc2c1c(=O)n(C)c(=O)n2C ?
Autofluor counter: 20660*; BoNT-F LC inh: 7; Anthrax LF prot: -8; BoNT-A LC inh2: 5

What do the screens show for `O=C(N=C1SCC(=O)N1c1ccccc1Cl)c1ccccc1`?
Autofluor counter: 4732; BoNT-F LC inh: -6; Anthrax LF prot: 0; BoNT-A LC inh2: 0

Results for Cc1nn(CC(=O)N(C)C)c(=O)c2ccccc12 ?
Autofluor counter: 22253*; BoNT-F LC inh: 1; Anthrax LF prot: 1; BoNT-A LC inh2: 1

What do the screens show for `CN(C)c1ccc(NC(=O)c2sc(SCC(=O)Nc3nccs3)nc2N)cc1`?
Autofluor counter: 23476*; BoNT-F LC inh: -5; Anthrax LF prot: -3; BoNT-A LC inh2: -1

Results for CC(=O)c1cccc(NC(=O)c2cccc3c(-c4cccnc4)coc23)c1 ?
Autofluor counter: 3015; BoNT-F LC inh: -2; Anthrax LF prot: 1; BoNT-A LC inh2: 0

What do the screens show for `CCN(CC)CCCN1C(=O)C(O)=C(C(=O)c2sc(C)nc2C)C1c1ccco1` (stereo not given)?
Autofluor counter: 19534*; BoNT-F LC inh: 13; Anthrax LF prot: -3; BoNT-A LC inh2: 10

Results for N#CC1=C(N)Oc2n[nH]c(-c3ccccc3)c2C1c1cccc(OC(=O)N2CCOCC2)c1 (stereo not given) ?
Autofluor counter: 16755*; BoNT-F LC inh: -6; Anthrax LF prot: -4; BoNT-A LC inh2: -2

How did CCCCn1c(N(CCOC(C)=O)C(C)=O)nc2ccccc21 do in these assays?
Autofluor counter: 19843*; BoNT-F LC inh: 7; Anthrax LF prot: -10; BoNT-A LC inh2: 4

How did CCCCn1c(N)c(N(CC(C)C)C(=O)CC2CCCC2)c(=O)[nH]c1=O do in these assays?
Autofluor counter: 6221; BoNT-F LC inh: -3; Anthrax LF prot: 0; BoNT-A LC inh2: 0

Results for COc1ccccc1-c1c(C)oc2c(CN3CCN(CCO)CC3)c(O)ccc2c1=O ?
Autofluor counter: 3251; BoNT-F LC inh: -9; Anthrax LF prot: -11; BoNT-A LC inh2: 0

How did COc1ccc(C2C(C(C)=O)=C(O)C(=O)N2C)c(OC)c1 (stereo not given) do in these assays?
Autofluor counter: 3990; BoNT-F LC inh: inconclusive; Anthrax LF prot: 7; BoNT-A LC inh2: -1

How did Cc1ccccc1CC(=O)N(CCN(C)C)CC1CCCN(Cc2ccccc2F)C1 (stereo not given) do in these assays?
Autofluor counter: 4146; BoNT-F LC inh: 25; Anthrax LF prot: -5; BoNT-A LC inh2: -1

Screens (PubChem)
